Results published in PubChem BioAssay (Tox21).
Results filed as inconclusive are left out. Active and inactive are the calls of the source. Calls follow the shape of the dose curve; as a rule, active = well fitted activation curve with a large enough effect; inconclusive = small, poorly fitted or top-dose-only effect; inactive = flat fitted curve, though single readings scatter.

test: qHTS assay to identify small molecule phospholipidosis (PLD) inducers (AID 1259344); conditions: HepG2 phospholipidosis, LipidTOX Red imaging, 24 h; series mostly up to 38.3 µM; PLD induction: at the top concentration
From the text: National Center for Advancing Translational Sciences [NCATS]
Drug-induced Phospholipidosis (PLD) caused by cationic amphiphilic drugs is characterized by the appearance of unicentric or multicentric-lamellar bodies when viewed under electron microscope. Electron microscopy is the gold standard method for PLD detection, however, this method is time-consuming and labor intensive, making it unsuitable for evaluating a large set of compounds. A cell-based phospholipidosis assay has been developed using the LipidTox reagent in HepG2 cells and miniaturized into a 1536-well plate format. Drug induced phospholipid accumulation is stained with the LipidTox dyes in red color which then is determined using an automated high content screening system.
HepG2 cells are dispensed at 900 cells/3 uL/well into Collagen I-coated 1536-well black-wall/clear-bottom assay plates (Greiner Bio-One, Monroe, NC) using the Multidrop Combi 8 channel dispenser (Thermo Fisher, Waltham, MA, USA). The assay plates are incubated at 37 C for 4 hours to allow the cell attachment. 3 uL of 1:500 LipidTOX Red dye is added using the dispenser, and then 23 nL compounds are added via a Wako Pintool station (Wako Automation, San Diego, CA). Amiodarone, a known PLD inducer, was used as a positive control and DMSO was used as a negative control. The assay plates were then incubated at 37 C for 24 hours.
For fixations, 4 uL of 8% paraformaldehyde fixative solution containing 10 ug/mL Hoechst 33342 in Dulbecco's phosphate-buffered saline (DPBS) is added using a Kalypsys washer/dispenser (Kalypsys, San Diego, CA, USA). After incubation at room temperature for 30 min, the assay plates are washed once with DPBS using a Kalypsys washer/dispenser. The assay plates are then sealed and stored at 4 C before imaging. The fluorescence intensities (595 nm excitation, 615 nm emission for LipidTOX; 352 nm excitation, 461 nm emission for Hoechst 33342) are measured using an ImageXpress Micro Widefield High Content Screening System (Molecular Devices, Sunnyvale, CA, USA) with a 20x Plan Fluor objective. Images are acquired for one site in each well and analyzed with the MetaXpress software (Molecular Devices) using the Transfluor module. Several algorithmic outputs, such as pit count per well, pit count per cell, pit integrated intensity per well, and pit integrated intensity per cell, are used for quantitative image analysis for PLD.
% is scaled to controls: 0 for no effect and ±100 for the full control effect; potency is read from the fitted curve at half-maximal effect.

Row | SMILES | PLD induction | Potency
1 | COc1cc(C(=O)N2CCCCCCC2)cc(OC)c1OC | 0.305% (inactive) | –
2 | C[C@](N)(Cc1ccc(O)cc1)C(=O)O | -0.154% (inactive) | –
3 | O=C(CCCN1CCN(c2ccccn2)CC1)c1ccc(F)cc1 | 0.574% (inactive) | –
4 | Cc1cccn2c(=O)c(-c3nnn[nH]3)cnc12 | -0.0118% (inactive) | –
5 | COC(=O)C1=C(C)NC(C)=C(C(=O)OC)C1c1ccccc1[N+](=O)[O-] | 4.64% (inactive) | –
6 | NC(=O)c1cn(Cc2c(F)cccc2F)nn1 | 0.742% (inactive) | –
7 | NS(=O)(=O)c1cc(C(=O)O)cc(N2CCCC2)c1Oc1ccccc1 | 0.557% [at 15.5 µM] (inactive) | –
8 | Nc1ccc(S(=O)(=O)Nc2ccnn2-c2ccccc2)cc1 | -0.326% [at 15.5 µM] (inactive) | –
9 | NS(=O)(=O)c1cc2c(cc1Cl)NC(C1CC3C=CC1C3)NS2(=O)=O (stereo not given) | 0.0486% (inactive) | –
10 | CO/N=C(/C(=O)N[C@@H]1C(=O)N2C(C(=O)OCOC(=O)C(C)(C)C)=C(C)CS[C@H]12)c1csc(N)n1 | -5.34% (inactive) | –
11 | CN(C)CCCSc1ccccc1NC(=O)/C=C/c1ccccc1 | 13.6% (inactive) | –
12 | CCOC(=O)[C@H](CCc1ccccc1)N[C@@H](C)C(=O)N1[C@H](C(=O)O)C[C@@H]2CCC[C@@H]21 | 0.143% (inactive) | –
13 | Nc1c2c(nc3ccccc13)CCCC2O (stereo not given) | 0.566% (inactive) | –
14 | NCCc1cnc[nH]1 | 8.79% (inactive) | –
15 | Brc1c(NC2=NCCN2)ccc2nccnc12 | -0.122% (inactive) | –
16 | NS(=O)(=O)c1ccc(C(=O)O)cc1 | -0.298% (inactive) | –
17 | CCCN(CCC)CCc1cccc2c1CC(=O)N2 | 6.87% (inactive) | –
18 | CC(=O)OCC(=O)[C@@]1(O)CC[C@H]2[C@@H]3CCC4=CC(=O)CC[C@]4(C)[C@H]3C(=O)C[C@@]21C | 2.36% (inactive) | –
19 | CC1(C)CO[C@@H](CC(=O)O)CN1 | 0.207% (inactive) | –
20 | CCN(CC)CCOCCOC(=O)C1(c2ccccc2)CCCC1 | -0.439% (inactive) | –

Row | SMILES | PLD induction | Potency
21 | COc1ccc(CCN(C)CCCC(C#N)(c2cc(OC)c(OC)c(OC)c2)C(C)C)cc1OC (stereo not given) | – | 5.62 µM (active)
22 | CC(C(=O)O)c1ccc(CC2CCCC2=O)cc1 (stereo not given) | -0.614% (inactive) | –
23 | COc1ccc2c(c1)c(CC(=O)OCC(=O)O)c(C)n2C(=O)c1ccc(Cl)cc1 | -3.32% (inactive) | –
24 | Cc1cc(O)cc2c1O[C@](C)(CCC[C@H](C)CCC[C@H](C)CCCC(C)C)CC2 | – | inactive
25 | FC(F)OC(Cl)C(F)(F)F (stereo not given) | -0.656% (inactive) | –
26 | CO[C@]12C[C@@H](COC(=O)c3cncc(Br)c3)CN(C)[C@@H]1Cc1cn(C)c3cccc2c13 | 1.59% (inactive) | –
27 | Nc1cc(=O)[nH]c(N)n1 | 1.63% [at 7.66 µM] (inactive) | –
28 | c1cnc(N2CCN(Cc3ccc4c(c3)OCO4)CC2)nc1 | 2.48% (inactive) | –
29 | CC(C)NCC(O)c1ccc(NS(C)(=O)=O)cc1 (stereo not given) | – | inactive
30 | N[C@H](C(=O)O)c1ccc(O)cc1 | -0.146% (inactive) | –
31 | Nc1c[n+](N2CCOCC2)no1 | -6.42% (inactive) | –
32 | CC(=O)OCC(CCn1cnc2cnc(N)nc21)COC(C)=O | -0.074% (inactive) | –
33 | CC(C)(c1ccc(O)cc1)c1ccc(O)cc1 | 12.6% [at 78.4 µM] (inactive) | –
34 | C[C@H](NC(CCc1ccccc1)C(=O)O)C(=O)N1CCC[C@H]1C(=O)O (stereo not given in full) | -1.89% (inactive) | –
35 | O=C(O)COc1nn(Cc2ccccc2)c2ccccc12 | 0.538% (inactive) | –
36 | C[N+](C)(C)CCCCCC[N+](C)(C)C | -0.726% (inactive) | –
37 | O=S(O)CO | -2.17% (inactive) | –
38 | CCCCOCCOCCOCc1cc2c(cc1CCC)OCO2 | – | inactive
39 | O=C(O)c1ccccc1OP(=O)(O)O | -1.18% (inactive) | –
40 | O=C(O)Cc1ccc(CCNS(=O)(=O)c2ccc(Cl)cc2)cc1 | -0.725% (inactive) | –
